# Inconclusive results are not listed. Active and inactive are the calls of the source. The call rests on the fitted dose curve; in most records, active means well fitted cell-killing curve with a large enough effect in the repeat runs; inconclusive means weak or mixed curves, or effect the other way; inactive means flat fitted curve, though single readings scatter.
# Assay: qHTS assay to identify small molecule agonists of the estrogen receptor beta (ER-beta) signaling pathway - cell viability counter screen (AID 1259380); further: nearly all actives have a fitted effect of over 30% in size
# Conditions: ER-beta-bla HEK293T viability, CellTiter-Glo luminescence, 16 h; series mostly up to 92.4 µM; activity change, negative = cytotoxicity: at the top concentration
# Description: National Center for Advancing Translational Sciences [NCATS]
# NIH Chemical Genomics Center [NCGC]
# U.S. Environmental Protection Agency [EPA]
# National Institutes of Environmental Health Sciences [NIEHS]
# National Toxicology Program [NTP]
# U.S. Food and Drug Administration [FDA]
# Estrogen receptor (ER), a nuclear hormone receptor, plays an important role in development, metabolic homeostasis and reproduction. Two subtypes of ER, ER-alpha and ER-beta, have similar expression patterns with some uniqueness in both types. Endocrine disrupting chemicals (EDCs) and their interactions with steroid hormone receptors like ER causes disruption of normal endocrine function. To identify the compounds that activate ER signaling, an ER beta-UAS-bla GripTite cell line (Life Technologies, Madison, WI, USA) containing a beta-lactamase reporter gene under the control of an UAS response element was used to screen Tox21 10K compound library. The cytotoxicity of the Tox21 compound library against the ER-beta-bla cell line was tested in parallel by measuring the cell viability using CellTiter-Glo assay in the same wells.
# Tox21 Assay Protocol Summary:
# ER-beta-UAS-bla HEK293T cells were dispensed at 2,000 cells/5 uL of assay medium containing 2% charcoal stripped FBS per well into black wall/clear-bottom 1536-well plates using a Multidrop Combi (ThermoFisher Scientific, Waltham, MA) dispenser. After the assay plates were incubated at a 37C and 5% CO2 for 6 hr, 23 nL of compounds dissolved in DMSO, positive controls or DMSO only was transferred to the assay plate by a Pintool station (Kalypsys, San Diego, CA). The plates were incubated at 37C and 5% CO2 for 16 hr. Then 1 uL of LiveBLAzerTM B/G FRET substrate was added using a BioRAPTR FRD (Flying Reagent Dispenser, Aurora Discovery, San Diego, CA) and then the plates were incubated at room temperature for 2 hours, and fluorescence intensity was measured by an Envision plate reader (PerkinElmer, Shelton, CT). For cell viability readout that measures cytotoxicity, 4 uL/well of CellTiter-Glo reagent was added into the assay plates using a FRD. After 30 min incubation at room temperature, the luminescence intensity in the plates was measured using a ViewLux (PerkinElmer) plate reader.
# On the % scale 0 is the no-effect control and ±100 the full control effect; potency means the concentration at half of the fitted maximal effect.
SMILES,"activity change, negative = cytotoxicity",Potency
CCc1nnc(NS(=O)(=O)c2ccc(N)cc2)s1,0.413% [at 42.5 µM] (inactive),
CC(CNC1CCCCC1)OC(=O)c1ccccc1 (stereo not given),0.394% [at 42.5 µM] (inactive),
COc1ccc(Nc2ccc(OC)cc2)cc1,-1.53% (inactive),
CCCCCOc1ccc(C2SC(=O)NC2=O)cc1OCC (stereo not given),,29.8 µM (active)
CCCN(CCC)C(=O)C(CCC(=O)O)NC(=O)c1ccccc1 (stereo not given),3.07% [at 42.5 µM] (inactive),
CC(=O)N(CC(O)CN(C(C)=O)c1c(I)c(C(=O)NCC(O)CO)c(I)c(C(=O)NCC(O)CO)c1I)c1c(I)c(C(=O)NCC(O)CO)c(I)c(C(=O)NCC(O)CO)c1I (stereo not given),2.74% [at 42.5 µM] (inactive),
CCCCNC(=S)NCCCC,-3.46% (inactive),
CC1=NN(c2cc(Cl)c(S(=O)(=O)O)cc2Cl)C(=O)C1N=Nc1ccc(S(=O)(=O)O)cc1 (stereo not given),0.429% (inactive),
C=CCCCCCCCCO,-0.869% (inactive),
NC/C=C/C(=O)O,-0.561% [at 42.5 µM] (inactive),
Oc1ccccc1F,2.31% (inactive),
CC1=C2[C@H](/C=C(\C)C(=O)O)CC[C@@H](C)[C@H]2CC1,,25.2 µM (active)
CCCCCCCCOC(=O)CCCCCCCCC(=O)OCCCCCCCC,1.49% (inactive),
CN(C)CC[C@@H](c1ccc(Cl)cc1)c1ccccn1,-3.4% [at 42.5 µM] (inactive),
ICCc1ccccc1,-4.66% (inactive),
CCOC(=O)C(Br)c1ccccc1 (stereo not given),2.65% (inactive),
CC(Oc1c(Cl)cccc1Cl)C1=NCCN1 (stereo not given),-1.23% [at 42.5 µM] (inactive),
CCCNC(C)C(=O)Nc1c(C)csc1C(=O)OC (stereo not given),1.52% [at 42.5 µM] (inactive),
CCCOc1ccc2c(c1)CC[C@@H]1[C@@H]2CC[C@]2(C)C(OC)CC[C@@H]12 (stereo not given in full),-7.28% [at 42.5 µM] (inactive),
Cn1cnc2c(F)c(Nc3ccc(Br)cc3Cl)c(C(=O)NOCCO)cc21,-10% [at 42.5 µM] (inactive),

SMILES,"activity change, negative = cytotoxicity",Potency
CS(=O)(=O)c1ccc([C@@H](O)[C@@H](CF)NC(=O)C(Cl)Cl)cc1,4.83% [at 42.5 µM] (inactive),
CCOC(=O)CS,,70.5 µM (active)
COC(=O)c1ccc2cc(C(=O)OC)ccc2c1,0.723% [at 19 µM] (inactive),
O=[N+]([O-])c1nccn1CO[C@@H](CO)[C@H](O)CO,1.42% [at 42.5 µM] (inactive),
C[C@@H]1CN(c2c(F)c(N)c3c(=O)c(C(=O)O)cn(C4CC4)c3c2F)C[C@H](C)N1,6.77% [at 19 µM] (inactive),
CC(C)Nc1nc(N)nc(Cl)n1,0.856% (inactive),
CC(=O)N[C@@H](CC(C)C)C(=O)O,3.86% [at 42.5 µM] (inactive),
CC/C=C\CCOC(=O)C(C)C,4.71% (inactive),
CC/C=C\CCOC(=O)CCCCC,4.46% (inactive),
OCCN1CCN(CCO)CC1,-1.25% (inactive),
CC(=O)O[C@H]1CC[C@@]2(C)C(=CC[C@@H]3[C@@H]2CC[C@]2(C)C(C(C)=O)=CC[C@@H]32)C1,9.58% [at 42.5 µM] (inactive),
CCCCCCn1c(=O)c2c(ncn2C)n(C)c1=O,1.89% [at 42.5 µM] (inactive),
O=c1oc2c(O)c(O)cc3c(=O)oc4c(O)c(O)cc1c4c23,7.11% [at 19 µM] (inactive),
NNS(=O)(=O)c1ccc(Oc2ccc(S(=O)(=O)NN)cc2)cc1,2.9% (inactive),
ClC(Cl)Cl,-10.2% (inactive),
CC1=CC(=O)CC(C)(C)C1=O,-2.11% (inactive),
O=S(=O)(O)C(F)(F)F,1.84% (inactive),
CN1CCN(c2c(F)cc3c(=O)c(C(=O)O)cn4c3c2SCC4)CC1,-0.0947% [at 42.5 µM] (inactive),
O=C1CCCCC1C1CCCCC1 (stereo not given),0.551% (inactive),
C=O,3.71% (inactive),

# — PubChem BioAssay (Tox21)
